Measurements from PubChem BioAssay AID485275 (NMMLSC, 2010).
Out of some 330,000 compounds screened, about 1,400 (0.42%) were called active. The sample holds actives, similar compounds and a random draw of the others, so the mix is not that of the screen. Unmarked numbers belong to inactive results.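 Rule for the calls: active = plate passing quality check with inhibition over a set limit, or well fluorescence over plate mean plus 4 SD; inactive = the rest.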

Assay: antifungal drug efflux pump blockers, triplex strains – S. cerevisiae, Nile Red, multiplex, primary screen (AID 485275);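 note: Nile Red retained in pooled yeast measured as flow cytometry median fluorescence; 0% = buffer negative control and 100% = Enniatin B positive control; higher means more Nile Red kept so more efflux inhibition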
Details: S. cerevisiae Candida pump triplex, at 10 µM, hits give high values

| Structure (SMILES) | inhibition |
| --- | --- |
| Cc1ccc(-n2c(C)cc(/C=N\NC(=O)CC(=O)NC(C)C)c2C)cc1 | -0.13% |
| O=C1CCN(CCc2ccccc2)CCN1CCOc1ccccc1 | -0.09% |
| CCCCN1C(=O)/C(=C2/Sc3ccc(Cl)cc3N2CC)SC1=S | -0.02% |
| O=C(c1ccc(F)cc1)N1CCC(n2nnc3ccccc32)CC1 | -0.14% |
| NC(=O)c1cc(S(=O)(=O)NCCCc2ccco2)cs1 | -0.02% |
| CC(=O)N1c2ccccc2N(Cc2ccc([N+](=O)[O-])cc2)C(=O)C1(C)C | 0.1% |
| CCn1ncc(C2=NOC(C(=O)Nc3ccccc3C(=O)OC)C2)c1C (stereo unspecified) | -0.18% |
| Cc1ccc(NC(=O)c2ccc(Cl)nc2)cc1S(=O)(=O)N1CCOCC1 | 0.15% |
| C[C@@H]1NC(=O)c2cc([N+](=O)[O-])cc(F)c2NCCC[C@@H](C(N)=O)NC(=O)[C@H](CC(N)=O)NC1=O | -0.03% |
| Cc1ccc(/C=C(\C#N)C(=O)Nc2cccc3ncccc23)o1 | 6.65% (active) |
| Cc1ccc(S(=O)(=O)N(Cc2ccc(Cl)cc2)c2ccccc2C(=O)NCc2cccnc2)cc1 | 0.08% |
| Cc1cccc(N2CCN(C(=O)CCS(=O)(=O)c3ccc4c(c3)NC(=O)C(C)S4)CC2)c1C (stereo unspecified) | -0.07% |
| Cc1cccc(NC(=O)C2CCCN2S(=O)(=O)c2ccc(F)cc2)c1C (stereo unspecified) | -0.01% |
| CN(C)c1nc2n(c(=O)n1)CCO2 | 0.06% |
| CC1CC(C)CN(C(=O)C2CC(=O)N(c3ccc(F)cc3)C2)C1 (stereo unspecified) | -0.06% |
| COc1ccccc1CSc1ncc(-c2ccc([N+](=O)[O-])cc2)[nH]1 | 18.3% (active) |
| Cc1csc(NC(=O)c2ccc(C)s2)n1 | 0.06% |
| Cc1ccc2c(C)c(C(=O)N(C)Cc3ccncn3)oc2c1C | 1.25% |
| Cc1ccc2[nH]c(=O)c(CN3CCCCC3)c(-c3ccccc3)c2c1 | 0.13% |
| Cc1ccc2[nH]c3c(=O)n(CC(=O)NCCc4ccc(Cl)cc4)ncc3c2c1 | 0.66% (active) |
| CCc1ccc(/C=N/NC(=O)c2ccc(OC3CCCC3)cc2)s1 | -0.12% |
| Cn1c(=O)c2c(nc(N3CCCCCC3)n2CC(O)COc2ccc(Cl)cc2)n(C)c1=O (stereo unspecified) | 0.11% |
| O=C(NC1CCCC1)C(=O)c1c[nH]c2ccccc12 | -0.55% |
| O=C(c1cc(-c2ccco2)nc2ccccc12)N(Cc1nnc(-c2ccc(Cl)cc2)o1)C1CC1 | 0.11% |
| CC1CCCC(N2CCN(C(=O)c3ccc(F)cc3)CC2)C1 (stereo unspecified) | -0.1% |
| CC(/C=N/NC(=O)c1cc(-c2ccc3ccccc3c2)n[nH]1)=C\c1ccco1 | 0.5% (active) |

| Structure (SMILES) | inhibition |
| --- | --- |
| O=C(N/N=C\c1cc2c(cc1Cl)OCO2)c1ccc(Br)s1 | 0.06% |
| COc1ccc(C2/C(=C(/O)c3ccc4c(c3)CC(C)O4)C(=O)C(=O)N2Cc2ccncc2)cc1 (stereo unspecified) | 0.59% |
| CCOc1ccc(N2C(=O)CN(c3cccc4ccccc34)C2=S)cc1 | -0.04% |
| CC1CC(=NNC(=O)C2COc3ccccc3O2)CC(C)(C)C1 (stereo unspecified) | -0.31% |
| Cc1cccc(OCCC(=O)OCc2csc(CC(=O)Nc3ccccc3C)n2)c1 | 0.08% |
| Fc1ccccc1C(c1nnnn1Cc1ccc2c(c1)OCO2)N1CCN(Cc2ccccc2)CC1 (stereo unspecified) | -0.02% |
| COc1ccc(OCC(=O)NNC(=O)C2CCC2)cc1 | 0.28% |
| O=C(COc1ccc(Cl)cc1)Nc1ccc2c(c1)OCO2 | 0.16% |
| CCOC(=O)c1c(NC(=S)Nc2ccccc2)sc2c1CCN(C)C2 | -0.02% |
| C=CC[n+]1c(-c2ccc(C)cc2)csc1NNC(=O)Nc1ccccc1 | -0.18% |
| Cc1cc(C(=O)NC2CC(C)(C)Cc3c2cnn3-c2ccccc2)n[nH]1 (stereo unspecified) | 0.03% |
| COc1ccc(C(=O)NC(=S)Nc2ccc(N3CCCC3)cc2)cc1OC | 6.65% (active) |
| O=C(CCC1CCCN(C(=O)Cc2ccc(F)cc2)C1)N1CCN(c2ccccn2)CC1 (stereo unspecified) | -0.13% |
| C=CCC[C@H](Cc1ccc(F)cc1)C(=O)OC[C@@H](Cc1c[nH]c2ccccc12)NC(=O)[C@H](CC=C)CC(=O)N[C@H](CO)Cc1ccccc1 | -0.27% |
| CCOc1ccc2nc(Cl)c(C3CC(c4ccccc4)=NN3C(=O)c3cccs3)cc2c1 (stereo unspecified) | 0.46% (active) |
| COc1ccccc1N=C1SC(C)CN1C(=O)C1CCC1 (stereo unspecified) | 0.03% |
| Cc1ccc(CN2CCN(Cc3cccc(C)n3)CC2CCO)cc1 (stereo unspecified) | -0.07% |
| Cc1csc(NC(=O)c2ccc(-c3ccc(Cl)cc3Cl)o2)n1 | 16.6% (active) |
| COc1ccc2sc(-c3ccccc3OC)c(-c3ccc(OCCN4CCCC4)cc3)c2c1 | 198% (active) |
| CCn1c(SCC(=O)NC2CC2)nnc1-c1ccccn1 | -0.04% |
| CCCn1c2ccccc2c2cnn(CC(=O)NCCCN3CCCCC3CC)c(=O)c21 (stereo unspecified) | 0.02% |
| N#Cc1ccc(CN2CCN(CC(=O)Nc3ccccc3C(=O)NC3CC3)CC2)cc1 | 0.14% |
| CC(=O)N1CCN(CC(C)(C)NS(=O)(=O)c2ccc(C)cc2)CC1 | 0.16% |
| CCN1CCN(c2ccc(S(=O)(=O)N3CCCCC3)cc2NC(=O)Cc2c(Cl)cccc2Cl)CC1 | -0.36% |
| CN1C(=O)/C(=C/c2ccco2)SC1=Nc1cccc(C(=O)O)c1 | -0.02% |
| CC1CCN(C(=O)CCc2nnc3ccc(NCc4ccco4)nn23)CC1 | 0.1% |

| Structure (SMILES) | inhibition |
| --- | --- |
| N#Cc1c(-c2ccccc2)nc(SCc2ccc([N+](=O)[O-])cc2)[nH]c1=O | -0.1% |
| Cc1cccc(NC(=O)COc2ccccc2C)n1 | 1.07% (active) |
| CC(C)(C)OC(=O)N1CCC(C(=O)NNC(=O)c2ccc(Cl)cc2Cl)CC1 | -0.04% |
| CCCCCC(=O)NC(=S)NNC(=O)c1ccc([N+](=O)[O-])cc1 | 0.09% |
| COc1ccc(C2=NN(C(=O)c3ccccc3C(=O)O)C(c3ccccc3O)C2)cc1 (stereo unspecified) | -0.05% |
| CCn1c(SC(C)C(=O)Nc2ccc(N3CCOCC3)cc2)nnc1-c1ccco1 (stereo unspecified) | 0.21% |
| COc1c(C(C)C)oc2cc3oc(=O)ccc3cc12 | 0% |
| O=C(O)CCCCCCCCCC[n+]1ccccc1 | 0.3% |
| Cc1ccc(C(=O)NCC(=O)OCc2nnc(-c3ccccc3)o2)cc1 | 0.08% |
| CCN(CC(=O)Nc1c(F)cccc1F)C(=O)c1cnc(C)cn1 | -0.12% |
| Cc1ccc(C(=O)O)cc1N1C(=O)CCCC1=O | -0.14% |
| O=C(Cn1c(COc2ccccc2)nc2ccccc21)Nc1cc(Cl)c(Cl)cc1Cl | 0.72% (active) |
| O=C(CCNC(=O)c1ccc([N+](=O)[O-])cc1)Nc1ccccc1N1CCOCC1 | 0.19% |
| O=C(CNCc1ccc(F)cc1)Nc1ccccc1-c1ccccc1 | -0.07% |
| O=C(NCc1ccc2c(c1)OCO2)c1cc(F)c(F)cc1Cl | 0.18% |
| O=S(=O)(c1ccc2c(c1)OCCO2)N1CCc2ccccc21 | 0.34% |
| Cc1nn(C)cc1C(=O)c1ccccc1 | -0.06% |
| CC(C)c1ccc2oc(=O)cc(CN3CCN(Cc4ccccc4)CC3)c2c1 | -0.11% |
| CCN(CC)CCn1c2c(c(SCC(=O)Nc3ccc(C(C)C)cc3)nc1=O)CCC2 | -0.06% |
| CCCSc1ccc([C@H]2N[C@@](Cc3ccccc3)(C(=O)OC)[C@H]3C(=O)N(C)C(=O)[C@@H]23)cc1 | 0.02% |
| Cc1nc2c(C(=O)NCc3ccc4c(c3)OCO4)c[nH]n2c(=O)c1Cc1ccccc1F | 0.63% (active) |
| C=CCC[C@H](Cc1ccc(F)cc1)C(=O)OC[C@H](C)NC(=O)[C@H](CC=C)CC(=O)N(CCO)Cc1ccccc1 | -0.16% |
| CN1CCN(S(=O)(=O)c2ccc(NC(=S)NC(=O)C3CC3)cc2)CC1 | 10.2% (active) |
| CCCCN1C(=O)/C(=C/C=C2/C=Cc3ccccc3N2CC)SC1=S | 1% (active) |
